The record followed here is the supplement of paper PMC13380429.

The test system of experiment [1] is Vero E6 infected with SARS-CoV-2. Put plainly: morphology score (similarity to uninfected cells); higher = more like uninfected cells. The following applies: 24 h.
Experiment [2] has the same test system. The experiment can be described thus: SARS-CoV-2 infection rate relative to infected DMSO; higher = more infection, active = 60 or less. The following applies: 24 h.

In experiment [1], `CCS(=O)(=O)N1CCN(c2ccc(Nc3ncc(C(N)=O)c(NC4CC4)n3)cc2)CC1` (10 µM) registered a morphology score of 0.439. In addition, the SARS-CoV-2 infection rate in experiment [2] is 123% (inactive).

`COC(=O)[C@H](NC(=O)c1cc(-c2ccccc2)nc2ccccc12)c1ccccc1` (10 µM) gave a morphology score in experiment [1] of 0.0787. In addition, in experiment [2], the SARS-CoV-2 infection rate was 100% (inactive).

Regarding `COc1cc2c(Nc3ccc(Cl)c(Cl)c3F)ncnc2cc1OC[C@@H]1C[C@@H]2CN(C)C[C@@H]2C1` (10 µM), the morphology score in experiment [1] is -0.291. In experiment [2], the SARS-CoV-2 infection rate was 120% (inactive).

Turning to `O=C(OCC(O)CO)c1ccccc1Nc1ccnc2cc(Cl)ccc12` (stereo not given) [glafenine] (10 µM), the morphology score in experiment [1] came to 0.535. Also, the SARS-CoV-2 infection rate in experiment [2] was 83% (inactive).

Turning to `C[N+]1([O-])[C@@H]2C[C@@H](OC(=O)[C@H](CO)c3ccccc3)C[C@H]1[C@@H]1O[C@@H]12` (stereo not given in full) [scopolamine-N-oxide] (10 µM), in experiment [1], the morphology score came out at 0.142. In addition, the SARS-CoV-2 infection rate in experiment [2] is 107% (inactive).

In turn, `NC1=NCC2c3ccccc3Cc3ccccc3N12` (stereo not given) [epinastine] (10 µM) registered a morphology score in experiment [1] of 0.0427. In experiment [2], the SARS-CoV-2 infection rate is 114% (inactive).

Regarding `CN(C)C/C=C/C(=O)Nc1ccc(C(=O)Nc2cccc(Nc3ncc(Cl)c(-c4c[nH]c5ccccc45)n3)c2)cc1` (10 µM), the morphology score in experiment [1] is -0.108. For the same molecule, the SARS-CoV-2 infection rate in experiment [2] is 94% (inactive).

`N#Cc1c(O)c2c(-c3ccc(-c4ccccc4O)cc3)csc2[nH]c1=O` (10 µM) came in with a morphology score in experiment [1] of 0.0882. Moreover, in experiment [2], the SARS-CoV-2 infection rate was 106% (inactive).

On to `Cc1ncc(Cl)cc1NCc1ccc(C(=O)N[C@@H](CC2CCCC2)C(=O)NC2CC2)s1` (10 µM), for which, in experiment [1], the morphology score turned out to be 0.0746. Moreover, the SARS-CoV-2 infection rate in experiment [2] is 106% (inactive).

In experiment [1], `CN(C)[C@@H]1C(O)=C(C(N)=O)C(=O)[C@@]2(O)C(O)=C3C(=O)c4c(O)ccc(Cl)c4[C@@H](O)[C@H]3C[C@@H]12` [demeclocycline] (10 µM) registered a morphology score of 0.0306. In addition, the SARS-CoV-2 infection rate in experiment [2] was 96% (inactive).
